# Test results reported in the supplement of paper PMC8728848.
# Many of the other results were omitted from the sample, so the strongest signals are more common in it than they were.
# B1: Mincle (Bos taurus) (protein)
# chain: MNSSTSPASQTERRCFSFQLFSWAIAGTSILLLSACFITRCVVTYSIFQLCDEKKFQPPGDSMELSCYNDGSGSVKNCCPLKWFHFQSSCYLFSPDTMSWRASLKNCSSMGAHLVVINTQEEQEFLYYTKPRKKEFYIGLTDQVTEGQWQWVDGTPFTKSLSFWDAGEPNNLVIVEDCATIRDSSNPRQNWNDVPCFFNMFRVCEMPERKI
# Tests used:
# Assay in all cases: glycan array binding signal (z-score within array); higher = stronger binding
# Details in all cases: glycan notation: IUPAC condensed, linker removed
# Fuc(a1-2)Gal = target: Fuc(a1-2)Gal
# Summary of the method: (§1)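 The binding signal is a Z-score computed within each array and averaged over linkers. Arrays of the same protein sequence at different concentrations or buffers were also averaged together. Data originate from 3228 arrays in the Consortium for Functional Glycomics database, kept only where the protein sequence was available.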
# [1] = target: Fuc(a1-2)Gal(b1-4)GlcNAc(b1-2)Man(a1-3)[Fuc(a1-2)Gal(b1-4)GlcNAc(b1-2)Man(a1-6)]Man(b1-4)GlcNAc(b1-4)GlcNAc
# Summary of the method: as §1
# [2] = target: Fuc(a1-2)Gal(b1-4)GlcNAc(b1-6)GalNAc
# Summary of the method: as §1
# [3] = target: Fuc(a1-2)Gal(b1-4)[Fuc(a1-3)]GlcNAc(b1-3)[Neu5Ac(a2-6)Gal(b1-4)GlcNAc(b1-6)]Gal(b1-4)Glc
# Summary of the method: as §1
# Fuc(a1-2)[Gal(a1-3)]Gal = target: Fuc(a1-2)[Gal(a1-3)]Gal
# Summary of the method: as §1
# [4] = target: Fuc(a1-2)[Gal(a1-3)]Gal(b1-4)GlcNAc(b1-2)Man(a1-3)[Fuc(a1-2)[Gal(a1-3)]Gal(b1-4)GlcNAc(b1-2)Man(a1-6)]Man(b1-4)GlcNAc(b1-4)[Fuc(a1-6)]GlcNAc
# Summary of the method: as §1
# [5] = target: Fuc(a1-2)[GalNAc(a1-3)]Gal(b1-3)GalNAc(b1-3)Gal(a1-4)Gal(b1-4)Glc
# Summary of the method: as §1
# [6] = target: Fuc(a1-2)[GalNAc(a1-3)]Gal(b1-3)GlcNAc(b1-2)Man(a1-3)[Fuc(a1-2)[GalNAc(a1-3)]Gal(b1-3)GlcNAc(b1-2)Man(a1-6)]Man(b1-4)GlcNAc(b1-4)[Fuc(a1-6)]GlcNAc
# Summary of the method: as §1
# [7] = target: Fuc(a1-2)[GalNAc(a1-3)]Gal(b1-4)GlcNAc(b1-2)Man(a1-3)[Fuc(a1-2)[GalNAc(a1-3)]Gal(b1-4)GlcNAc(b1-2)Man(a1-6)]Man(b1-4)GlcNAc(b1-4)GlcNAc
# Summary of the method: as §1
# [8] = target: Fuc(a1-3)[Gal(b1-4)]Glc6S
# Summary of the method: as §1
# [9] = target: Fuc(a1-3)[Gal3S(b1-4)]GlcNAc6S
# Summary of the method: as §1
# [10] = target: Gal(a1-3)Gal(b1-3)GlcNAc(b1-3)GalNAc
# Summary of the method: as §1
# [11] = target: Gal(a1-3)Gal(b1-3)[Fuc(a1-4)]GlcNAc(b1-2)Man(a1-3)[Gal(a1-3)Gal(b1-3)[Fuc(a1-4)]GlcNAc(b1-2)Man(a1-6)]Man(b1-4)GlcNAc(b1-4)GlcNAc
# Summary of the method: as §1
# Gal(a1-3)Gal(b1-4)Glc = target: Gal(a1-3)Gal(b1-4)Glc
# Summary of the method: as §1
# [12] = target: Gal(a1-3)Gal(b1-4)GlcNAc(b1-3)GalNAc
# Summary of the method: as §1
# [13] = target: Gal(a1-3)Gal(b1-4)[Fuc(a1-3)]GlcNAc
# Summary of the method: as §1
# Gal(a1-4)Gal(b1-4)Glc = target: Gal(a1-4)Gal(b1-4)Glc
# Summary of the method: as §1
# [14] = target: Gal(a1-4)Gal(b1-4)GlcNAc(b1-2)Man(a1-3)[Gal(a1-4)Gal(b1-4)GlcNAc(b1-2)Man(a1-6)]Man(b1-4)GlcNAc(b1-4)GlcNAc
# Summary of the method: as §1
# [15] = target: Gal(a1-4)Gal(b1-4)GlcNAc(b1-3)Gal(b1-4)Glc
# Summary of the method: as §1
# Gal(b1-3)Gal(b1-4)GlcNAc = target: Gal(b1-3)Gal(b1-4)GlcNAc
# Summary of the method: as §1
# Gal(b1-3)GalNAc = target: Gal(b1-3)GalNAc
# Summary of the method: as §1
# [16] = target: Gal(b1-3)GlcNAc(b1-3)Gal(b1-4)GlcNAc(b1-2)Man(a1-3)[Gal(b1-3)GlcNAc(b1-3)Gal(b1-4)GlcNAc(b1-2)Man(a1-6)]Man(b1-4)GlcNAc(b1-4)GlcNAc
# Summary of the method: as §1
# Gal(b1-3)GlcNAc6S = target: Gal(b1-3)GlcNAc6S
# Summary of the method: as §1
# [17] = target: Gal(b1-3)[Fuc(a1-4)]GlcNAc(b1-2)Man
# Summary of the method: as §1
# Gal(b1-4)Glc6S = target: Gal(b1-4)Glc6S
# Summary of the method: as §1
# Gal(b1-4)GlcNAc = target: Gal(b1-4)GlcNAc
# Summary of the method: as §1
# [18] = target: Gal(b1-4)GlcNAc(b1-2)[Gal(b1-4)GlcNAc(b1-6)]Man(a1-6)[Gal(b1-4)GlcNAc(b1-2)Man(a1-3)]Man(b1-4)GlcNAc(b1-4)GlcNAc
# Summary of the method: as §1
# [19] = target: Gal(b1-4)GlcNAc(b1-3)Gal(b1-4)GlcNAc(b1-2)Man(a1-3)[Gal(b1-4)GlcNAc(b1-3)Gal(b1-4)GlcNAc(b1-2)Man(a1-6)]Man(b1-4)GlcNAc(b1-4)[Fuc(a1-6)]GlcNAc
# Summary of the method: as §1
# [20] = target: Gal(b1-4)GlcNAc(b1-3)Gal(b1-4)GlcNAc(b1-3)Gal(b1-4)GlcNAc(b1-3)Gal(b1-4)GlcNAc(b1-3)Gal(b1-4)GlcNAc(b1-3)Gal(b1-4)GlcNAc(b1-2)Man(a1-3)[Gal(b1-4)GlcNAc(b1-3)Gal(b1-4)GlcNAc(b1-3)Gal(b1-4)GlcNAc(b1-3)Gal(b1-4)GlcNAc(b1-3)Gal(b1-4)GlcNAc(b1-3)Gal(b1-4)GlcNAc(b1-2)Man(a1-6)]Man(b1-4)GlcNAc(b1-4)GlcNAc
# Summary of the method: as §1
# [21] = target: Gal(b1-4)GlcNAc(b1-3)[Gal(b1-4)GlcNAc(b1-6)]Gal(b1-4)GlcNAc
# Summary of the method: as §1
# [22] = target: Gal3S(b1-3)[Fuc(a1-4)]GlcNAc
# Summary of the method: as §1
binder,measurement,setting,value
B1,glycan array binding signal (z-score),Fuc(a1-2)Gal,3.49
same,glycan array binding signal (z-score),[1],1.4
same,glycan array binding signal (z-score),[2],-0.168
same,glycan array binding signal (z-score),[3],-0.411
same,glycan array binding signal (z-score),Fuc(a1-2)[Gal(a1-3)]Gal,-0.737
same,glycan array binding signal (z-score),[4],-0.601
same,glycan array binding signal (z-score),[5],-0.374
same,glycan array binding signal (z-score),[6],0.364
same,glycan array binding signal (z-score),[7],0.419
same,glycan array binding signal (z-score),[8],-0.342
same,glycan array binding signal (z-score),[9],-0.116
same,glycan array binding signal (z-score),[10],0.019
same,glycan array binding signal (z-score),[11],1.26
same,glycan array binding signal (z-score),Gal(a1-3)Gal(b1-4)Glc,0.058
same,glycan array binding signal (z-score),[12],-0.713
same,glycan array binding signal (z-score),[13],-0.559
same,glycan array binding signal (z-score),Gal(a1-4)Gal(b1-4)Glc,-0.565
same,glycan array binding signal (z-score),[14],0.919
same,glycan array binding signal (z-score),[15],-0.763
same,glycan array binding signal (z-score),Gal(b1-3)Gal(b1-4)GlcNAc,-0.462
same,glycan array binding signal (z-score),Gal(b1-3)GalNAc,-0.37
same,glycan array binding signal (z-score),[16],0.271
same,glycan array binding signal (z-score),Gal(b1-3)GlcNAc6S,-0.773
same,glycan array binding signal (z-score),[17],1.34
same,glycan array binding signal (z-score),Gal(b1-4)Glc6S,0.6
same,glycan array binding signal (z-score),Gal(b1-4)GlcNAc,-0.249
same,glycan array binding signal (z-score),[18],-0.55
same,glycan array binding signal (z-score),[19],1.11
same,glycan array binding signal (z-score),[20],0.667
same,glycan array binding signal (z-score),[21],-1.01
same,glycan array binding signal (z-score),[22],3.35
